High-throughput results from PubChem BioAssay.
ELG1 repair inh: blocks ELG1-dependent DNA repair in HEK293T cells; HEK293T ELG1-luciferase reporter, luminescence, 16 h; DNA damage induced by 5-fluorouridine; Potency, µM (highest dose often 46.1 µM), hits mostly inhibitors; actives 2.3% (n = 330,000); further: nearly all actives have a fitted effect of over 55% in size
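Cells (2,000 per well) received 5-fluorouridine plus test compound or DMSO and were incubated 16 hr at 37 °C, 5% CO2. Luciferase activity was read by luminescence 30 min after ONE-Glo addition; signal suppression marked inhibition of damage-induced ELG1 function.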
FLuc modulator: counter-screen for miR-21 project: firefly luciferase inhibitors or activators. AID 588342. actives 6.9% (n = 360,000). P08659. purified FLuc, Km substrates, luminescence inhibition. Potency, µM (titrated, usually from 57.5 µM), hits mostly inhibitors; further: nearly all actives have a fitted effect of over 55% in size
Target sequence (P08659 whole entry, looked up): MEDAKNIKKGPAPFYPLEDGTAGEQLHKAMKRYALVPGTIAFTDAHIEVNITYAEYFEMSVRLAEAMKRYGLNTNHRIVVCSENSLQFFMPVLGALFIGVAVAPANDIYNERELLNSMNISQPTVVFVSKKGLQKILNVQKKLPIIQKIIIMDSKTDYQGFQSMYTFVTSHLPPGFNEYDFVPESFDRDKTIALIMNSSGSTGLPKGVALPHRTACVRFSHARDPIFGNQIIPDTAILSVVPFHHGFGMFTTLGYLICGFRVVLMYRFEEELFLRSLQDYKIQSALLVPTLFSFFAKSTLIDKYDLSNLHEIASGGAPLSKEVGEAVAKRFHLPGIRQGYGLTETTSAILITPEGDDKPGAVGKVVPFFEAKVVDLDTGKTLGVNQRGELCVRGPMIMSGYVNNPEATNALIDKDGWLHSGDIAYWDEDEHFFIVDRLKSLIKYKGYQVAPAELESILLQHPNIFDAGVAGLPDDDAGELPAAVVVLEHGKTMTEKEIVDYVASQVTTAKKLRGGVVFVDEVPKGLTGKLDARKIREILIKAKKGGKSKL
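Biochemical qHTS of compounds, final roughly 60 µM downward over six points, against 10 nM purified firefly luciferase using Km concentrations of substrates (10 uM D-luciferin, 10 uM ATP) in Tris acetate pH 7.5 buffer; luminescence output.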
ELG1 genotoxic: inducers of genotoxicity in HEK293T ELG1-luciferase cells. HEK293T ELG1-luciferase reporter, luminescence, 16 h. Potency, µM (titrated, usually from 46 µM), most hits filed as activators. actives 1.3% (n = 330,000). AID 504466; further: nearly all actives have a fitted effect of over 60% in size
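Reporter readout depends on ELG1 protein level, which increases with genetic stress. After 16 hr compound exposure at 37 °C, luciferase activity was quantified using ONE-Glo.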
NPC1 promoter act: activates the NPC1 promoter. Huh7 NPC1 promoter luciferase reporter, 24 h. Potency, µM (series often up to 9.22 µM), usual class: activators. actives 2.4% (n = 320,000). AID 485313; further: nearly all actives have a fitted effect of over 60% in size
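Huh7 cells stably carrying NPC1 promoter–luciferase, plated in Opti-MEM with 10% FBS for 2 h, were exposed to compound in DMSO for 24 h at 37 °C; luciferase reagent was added for 10 min and luminescence read.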
Rab9 prom act: activates the Rab9 promoter | Huh7 Rab9 promoter-luciferase reporter, luminescence, 24 h | Potency, µM (titrated, usually from 9.22 µM), hits mostly activators | actives 2.8% (n = 320,000) | AID 485297; further: nearly all actives have a fitted effect of over 60% in size
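Luminescence read-out: Huh7 cells stably expressing Rab9-luciferase, treated 24 h with compound at 37 °C, then lysed with luciferase reagent for 10 min at ambient before reading.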
SMN2 splice up: increases expression of the SMN2 splice variant; HEK293 SMN2-luciferase splicing reporter, luminescence, 30-36 h; Potency, µM (highest dose often 46.1 µM), most hits filed as activators; actives 2.8% (n = 210,000); AID 1458; further: nearly all actives have a fitted effect of over 55% in size
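qHTS luciferase splicing reporter: luminescence rises when SMN2 exon 7 is included in transfected HEK293 cells. Compound exposure lasted 30-36 h at 37C, with 4.5 mM final sodium butyrate as control, followed by a ONE-Glo read.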
Hits are given with their value; 0 = inactive; ? = inconclusive; - = no result shown; ! = not active in a repeat; [ ] = remark or other dose. This is a sample that favours compounds with a hit; in the whole collection about 9.2% have one here. The call rests on the fitted dose curve; in most records, active means well fitted curve in the direction sought with a large enough effect; inconclusive means small, poorly fitted or top-dose-only effect, or another doubt; inactive means no such curve, though single readings can be large; an effect the other way counts as inactive or inconclusive.

SMILES	ELG1 repair inh	FLuc modulator	ELG1 genotoxic	NPC1 promoter act	Rab9 prom act	SMN2 splice up
C=C(Cl)Cl	-	-	-	-	-	0
Nc1ccccc1C(=O)OCCc1ccccc1	?	1.9µM	?	1.12µM	0.794µM	14.1µM
CCC1CN2CCc3cc(OC)c(OC)cc3C2CC1CC1NCCc2cc(OC)c(OC)cc21 (configuration not stated)	-	-	-	-	-	0
O=C(O)CSCC(=O)O	-	-	-	-	-	0[9.22 µM]
CCC(=O)Nc1ccc(C(=O)OCc2ccccc2Cl)cc1	?	19µM	0	?	?	0
N#CC(C#N)=NNc1ccc([N+](=O)[O-])cc1	0	16.9µM	0	0	0	-
COCCCOc1ccnc(CS(=O)c2nc3ccccc3[nH]2)c1C (configuration not stated)	?	?	0	3.16µM	2.82µM	-
C[C@@H]1O[C@@H](O[C@H]2C[C@@H](O)[C@]3(CO)[C@@H]4C(CC[C@]3(O)C2)[C@@]2(O)CC[C@H]([C@@H]3COC(=O)C3)[C@@]2(C)C[C@H]4O)[C@H](O)[C@H](O)[C@H]1O (some centres not stated)	-	-	-	0	0	-
O.O.[NH-]C1(C(=O)O)CCCC1.[NH-]C1(C(=O)O)CCCC1.[Ni+2]	-	-	-	-	-	0[9.22 µM]
CCCCCCOC(=O)c1ccccc1N	?	16.9µM	?	0	0	0
CCN1/C(=C\C=C\C2=[N+](CC)c3ccccc3C2(C)C)C(C)(C)c2ccccc21	2.31µM	?	0	0	0	0
CCCC[C@H]1C(=O)O[C@H](C)[C@H](NC(=O)c2cccc(NC=O)c2OC)C(=O)O[C@@H](C)[C@@H]1OC(=O)CC(C)C	-	-	-	-	-	0
C[C@@H]1C[C@@H]([C@H](O)CC2CC(=O)NC(=O)C2)C(=O)[C@@H](C)C1	0.291µM	0	0	0	0	0
CN1C(=O)C(=Cc2ccccc2OCc2ccccc2Cl)C(=O)N(C)C1=O	0	?	0	0	0	0
CCc1ccc(CNC(=O)c2ccc3c(c2)N=C(C)c2cc(C)ccc2S3)cc1	-	0	-	-	-	0
O=C(O)c1cc[c]([Hg][Cl])cc1	0	6.75µM	0	0	0	0
CCN(CC)S(=O)(=O)c1ccc(NN=C(C#N)C#N)cc1	?	?	0	0	0	-
Cc1ccc(-c2nc3ccc(Cl)cc3n2OC(=O)N(C)C)cc1	?	?	2.91µM	3.16µM	3.16µM	0
Cc1c(OCC(F)(F)F)ccnc1CS(=O)c1nc2ccccc2[nH]1 (configuration not stated)	?	13.5µM!	0	2.82µM	3.98µM	0
CC(C)Oc1ccc(CNC(=O)Oc2ccccc2)cc1	0	6.75µM	0	3.55µM	3.16µM	-
COc1ccc(C(CC(=O)N2CCC3(CC2)OCCO3)NS(=O)(=O)c2ccc(F)cc2)cc1 (configuration not stated)	0	0	0	0	3.55µM	0
CCC1(C)CC(C(N)=S)CCO1 (configuration not stated)	0	?	0	0	0	-
C=CC[C@@H](CC(=O)N(CCO)Cc1ccccc1)C(=O)NC[C@@H](OC(=O)[C@@H](CC=C)CC(=O)OC(C)(C)C)c1ccccc1	20.6µM	-	0	-	-	-
CN=C=S	-	-	-	-	-	0
C[C@@H]1CN([C@@H](C)CO)C(=O)c2cccc(NC(=O)c3ccncc3)c2O[C@@H]1CN(C)Cc1ccc(-c2ccccc2)cc1	0	-	0	-	-	-
SMILES	ELG1 repair inh	FLuc modulator	ELG1 genotoxic	NPC1 promoter act	Rab9 prom act	SMN2 splice up
Cc1ccc(NP(=O)(Oc2ccccc2F)Oc2ccccc2F)cc1C	?	0	0	0	0	0
C[C@H]1CN([C@@H](C)CO)C(=O)c2cc(NC(=O)C3CCCCC3)ccc2O[C@H]1CN(C)Cc1ccc(-c2ccccc2)cc1	10.3µM	-	0	-	-	-
COc1ccc(/C=N/NC(=O)c2cccc([N+](=O)[O-])c2)cc1OC	0	?	0	0	0	0
CN=C=O	-	-	-	-	-	0
C=CC[C@H](CC(=O)N(CCO)Cc1ccccc1)C(=O)NC[C@H](OC(=O)[C@@H](CC=C)CC(=O)OC(C)(C)C)c1ccccc1	20.6µM	-	0	-	-	-
CC(C)(OOC(C)(C)c1ccccc1)c1ccccc1	-	-	-	-	-	0
